Where “and” joins values, the source holds several entries; their conditions need not be identical. Identical values can stand only once. About 79,000 compounds went through this panel and 15% of them were active in at least one assay; those are over-represented in the sample as a whole. A number with no mark means an inactive call. Calls of active or inactive are those of the source. No stated cut-off is given here; in the data, active means growth inhibition above about 70%; inactive means the rest.
Assay: NCI Yeast Anticancer Drug Screen. Data for the mlh1 rad18 strain (AID 175)
Details: S. cerevisiae mlh1 rad18 strain growth inhibition, stronger effect = higher value; at 50.0 µM unless noted
In short: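 Read-out is yeast growth inhibition, calculated against vehicle-only controls. The compound was applied to a strain engineered with DNA damage repair alterations.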
With `Nc1ncnc2c1ncn2C1OC(C(O)CO)C(O)C1O` (stereo not given) the growth inhibition was -16.1% and -31.6%.
In the case of `CCCCCCCCCC(=O)N=C(C(N)=O)C(N)=O`, the growth inhibition is reported as 21.8%.
For `C#CCOC(=O)c1ccccc1`, the growth inhibition was 0%.
Compound `CNC(=S)C#N` has a growth inhibition of 0.1%.
For `O=P(O)(O)c1ccc(-c2ccc(I)cc2)cc1`, the growth inhibition was 13.2%.
With `CCOC(=O)N/N=C/c1ccccc1C` the growth inhibition was -15.4%.
`NC(=O)N/N=C/c1ccc([N+](=O)[O-])cc1` showed a growth inhibition of -4.2%.
For `COc1ccc(C)cc1S(=O)(=O)c1ccc(Cl)cc1[N+](=O)[O-]`, the growth inhibition was -25.1%.
`COC(=O)OCCOC(=O)OC` showed a growth inhibition of 9.5%.
`O=C(O)CC(c1ccccc1)C(CC(=O)O)c1ccccc1` (stereo not given) gave a growth inhibition of 9.85%.
Work on `Cc1c(NC(=O)CSC(=S)N(C)C)c(=O)n(-c2ccccc2)n1C` yielded a growth inhibition of -53.4%.
`NC(=O)c1ccccc1OC(=O)Nc1ccc(F)c([N+](=O)[O-])c1` showed a growth inhibition of 12.1%.
In the case of `COc1ccc(CC(C)NN)cc1` (stereo not given), the growth inhibition is reported as 98.5% (active).
Compound `O=[N+]([O-])c1ccc(NN=C2CCCCC2)c([N+](=O)[O-])c1` has a growth inhibition of 30.6%.
`CCCCOC(=O)C(C)OC(=O)C(C)Oc1cc(Cl)c(Cl)cc1Cl` (stereo not given) gave a growth inhibition of -0.8%.
`CC(=O)Oc1c(C)c2c(c3ncccc13)OC(C)C2` (stereo not given) showed a growth inhibition of 34.8%.
For `NNC(=O)CCC(=O)O`, the growth inhibition was -15.6%.
In the case of `Nc1nc(Cl)c(N)c(NCC2(CO)CC(Cc3ccccc3)C2)n1` (stereo not given), the growth inhibition is reported as 15.1%.
Work on `CC1(C)OCC(N)[C@@H](O)CO1` (stereo not given in full) yielded a growth inhibition of -0.65%.
For `Cc1ccc(Cl)cc1NC(=O)c1ccccc1`, the growth inhibition was 14.8%.
Work on `COC(=O)/C=C(/Sc1nc(Cl)c(Cl)nc1N)C(=O)OC` (tested in a mixture with another compound) yielded a growth inhibition of -24.6%.
With `C=C1C=C2CCC3C(CCC4(C)C(C(C)CCCC(C)C)CCC34)C2(C)CC1` (stereo not given) the growth inhibition was 74.2% (active).
With `Nc1cc2c(cc1[N+](=O)[O-])-c1ccc(Cl)cc1C2=O` the growth inhibition was 41.2%.
With `O=C1c2ccccc2C(=O)c2cc3nc4c5ccccc5c5ccccc5c4nc3cc21` the growth inhibition was -13.6%.
`CCCCOC(=O)c1ccccc1C(=O)Nc1ccccc1` gave a growth inhibition of -19.7%.
In the case of `NC(=O)NCCCC(N)C(=O)O` (stereo not given), the growth inhibition is reported as -10.4% and -14.9%.
Compound `CCOC(OCC)c1cc(=O)[nH]c(NC(C)=O)n1` has a growth inhibition of 5.4%.
With `CS/C(=N\c1nccs1)NC(=O)c1cccc(Cl)c1` the growth inhibition was 10.8%.
For `O=C(Nc1ccc(Cl)cc1)C(Cl)C(Cl)c1ccc(Cl)cc1` (stereo not given), the growth inhibition was -23.1%.
`FC(F)(F)c1ccc2ccc3ccc(Cl)cc3c2c1` gave a growth inhibition of -6.55%.
With `O=C1C2C(c3ccccc3)NC(c3ccccc3)C1C(c1ccccc1)NC2c1ccccc1` (stereo not given) the growth inhibition was 0.9%.
`CC(=O)CC(C[N+](=O)[O-])c1ccccc1` (stereo not given) gave a growth inhibition of -6.9%.
In the case of `CCOC(=O)c1oc2cc(O)ccc2c(=O)c1-c1ccc(OC)c(OC)c1`, the growth inhibition is reported as 11.8%.
`COc1ccc2nc3cccc([N+](=O)[O-])c3c(NC(C)CN(C)C)c2c1` (stereo not given) gave a growth inhibition of 42.9%.
`Cc1cc(Cl)cc2c1OC(C)OC2=O` (stereo not given) showed a growth inhibition of 28.6%.
`CSc1nc(N)c2cnn(Cc3ccccc3)c2n1` showed a growth inhibition of 31.4%.
For `CCOC(=O)Cc1ccc2ccccc2c1`, the growth inhibition was 7.5%.
For `C/C(=N\NC(N)=O)C1(O)CCCCC1`, the growth inhibition was -11%.
`CCC(C)C(O)C(C)C` (stereo not given) gave a growth inhibition of 21.8%.
For `N#CCN(CC#N)C1CC=CCC1N(CC#N)CC#N` (stereo not given), the growth inhibition was -38.1%.
